Data: PubChem BioAssay (NCATS)
Values without a mark were called inactive. Inconclusive results are not listed. A call without a number means that no potency is given here. Activity calls are given as the source filed them. Calls come from the whole dose curve; as a rule, active = well fitted curve in the direction sought with a large enough effect; inconclusive = small, poorly fitted or top-dose-only effect, or another doubt; inactive = no such curve, though single readings can be large; an effect the other way counts as inactive or inconclusive.

Key:
[1] = target: Glutathione peroxidase 1 (Homo sapiens) (UniProt P07203); assay: Primary qHTS Assay for Inhibitors of Recombinant Selenoprotein Glutathione Peroxidase 1 (GPX1) (AID 1845191); note: nearly all actives have a fitted effect of over 65% in size
Chain of Glutathione peroxidase 1 (Homo sapiens) (P07203 whole entry, looked up): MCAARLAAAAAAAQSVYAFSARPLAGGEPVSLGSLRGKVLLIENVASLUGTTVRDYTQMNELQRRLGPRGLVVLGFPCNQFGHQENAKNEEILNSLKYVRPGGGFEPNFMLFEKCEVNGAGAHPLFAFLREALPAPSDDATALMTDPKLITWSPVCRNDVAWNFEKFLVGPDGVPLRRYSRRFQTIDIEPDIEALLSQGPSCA
In short: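 10 nM GPX1 + cpd, 30 min RT; start w/ 1 mM GSH, 0.5 mM cumene hydroperoxide, 0.5 mM NADPH, 100 nM GR, 0.01% BSA; buffer 50 mM Tris-HCl pH 7.5, 2 mM EDTA, 150 mM NaCl; Fl 340/450, 0 & 15 min.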

[2] = target: Phospholipid hydroperoxide glutathione peroxidase GPX4 (Homo sapiens) (UniProt P36969); assay: Primary qHTS Assay for Inhibitors of Recombinant Selenoprotein Glutathione Peroxidase 4 (GPX4) (AID 1845192); note: nearly all actives have a fitted effect of over 65% in size; for activity change, negative = inhibition: series mostly up to about 50 µM
Chain of Phospholipid hydroperoxide glutathione peroxidase GPX4 (Homo sapiens) (P36969 whole entry, looked up): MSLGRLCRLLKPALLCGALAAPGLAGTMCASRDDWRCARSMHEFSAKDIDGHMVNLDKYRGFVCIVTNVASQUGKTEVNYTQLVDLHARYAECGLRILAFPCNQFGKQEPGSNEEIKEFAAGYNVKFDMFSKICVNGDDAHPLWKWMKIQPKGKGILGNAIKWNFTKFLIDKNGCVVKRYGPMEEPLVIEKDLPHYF
In short: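 NADPH consumption, followed by fluorescence at 340/450 nm between 0 and 15 min, reports GPX4 activity via coupled glutathione reductase (100 nM). Enzyme 200 nM was pre-exposed to compound 30 min; 0.5 mM cumene hydroperoxide and 1 mM GSH served as substrates.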

[3] = target: Luciferin 4-monooxygenase (Photinus pyralis) (UniProt P08659); assay: Primary firefly luciferase (FLuc) qHTS assay for identification of artifact compounds. (AID 1845220); note: nearly all actives have a fitted effect of over 60% in size; note: potency is the fitted concentration of half-maximal effect; for activity change, negative = inhibition: series mostly up to about 54 µM
In short: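 Compounds sat 15 min at room temperature with 10 uM luciferin and 10 uM ATP (pH 7.6 Tris acetate). Firefly luciferase (10 nM final) was then added, and luminescence was read 5 min later. Data normalized to no-enzyme and DMSO controls were Hill-fitted.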

[4] = Primary fluorescence-based thiol-reactive (MSTI) qHTS assay for identification of artifact compounds. (AID 1845221); note: nearly all actives have a fitted effect of over 65% in size; note: potency is the fitted concentration of half-maximal effect;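 for activity change, negative = thiol reactive: series mostly up to about 54 µM; thiol-reactive compounds lower the probe fluorescence signal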
In short: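 qHTS titration of compound; 4 uM MSTI, PBS pH 7.4, 2% DMSO; 1 h RT, dark; fluorescence 525/598 nm; normalized to Acetyl-MSTI and MSTI; 4-parameter Hill fit.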

[5] = test system: Nanoluciferase (engineered Oplophorus gracilirostris luciferase); assay: Primary Nanoluciferase (NLuc) qHTS assay for identification of artifact compounds. (AID 1845222); note: series mostly up to about 54 µM
In short: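 Luminescence from secreted NLuc (filtered, 1:55-diluted S16 cell medium) read 5 min after Nano-Glo substrate; compounds preincubated 15 min, RT. Hill fits of inhibition normalized to DMSO and no-enzyme.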

[6] = Primary redox qHTS assay for identification of artifact compounds. (AID 1845223); note: potency is the fitted concentration of half-maximal effect
In short: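 Amplex Red (25 uM) and HRP (250 mU/mL) in HBSS, with compounds for 15 min, then 250 uM DTT for 30 min, room temperature, dark. Fluorescence 525/598 nm read; normalized to DMSO and 10 uM DA3003; Hill fit.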

| SMILES | Potency [1] | Potency [2] | Potency [3] | Potency [4] | Potency [5] | Potency [6] | activity change, negative = inhibition [3] | activity change, negative = thiol reactive [4] | activity, negative = inhibition [5] | redox activity (% of DA3003) [6] |
| --- | --- | --- | --- | --- | --- | --- | --- | --- | --- | --- |
| Cc1ccc(-c2c(C(=O)CCl)n(CCCO)c3ncnc(N)c23)cc1 | inactive | inactive | inactive | inactive | inactive | 15 µM (active) |  |  |  |  |
| N#Cc1cccc(C(=O)Nc2cc(-c3ccccc3)nn2-c2ccccc2)c1 | inactive | inactive | inactive | inactive | inactive | inactive |  |  |  |  |
| Oc1cccc(C2NC(=S)Nc3cccc(F)c32)c1 (centres undefined) | inactive | inactive | inactive | inactive | inactive | inactive |  |  |  |  |
| Cc1cc(C)cc(-c2cnc3cc(Cl)c(-c4cccc(O)c4)cc3c2OCCCN)c1 | inactive | inactive | inactive | inactive | inactive | inactive |  |  |  |  |
| O=C(c1ccccn1)N(Cc1cccs1)C1(C(=O)NC2CCCCC2)CCCCC1 | inactive | inactive | inactive | inactive | inactive | inactive |  |  |  |  |
| Cc1ccc(C(=O)Nc2ccc(CN3CCN(C)CC3)c(C(F)(F)F)c2)cc1C#Cc1cnc2[nH]ncc2c1 | inactive | inactive | 23.9 µM (active) | inactive | inactive | inactive |  |  |  |  |
| C=C1C(=O)O[C@@H]2[C@H]1CC(=O)[C@H](C)[C@@](O)(C(=O)/C=C/C)[C@H]2OC(=O)C(C)CC (some centres undefined) | inactive | inactive | inactive | inactive | inactive | inactive |  |  |  |  |
| CCCCOC(=O)NS(=O)(=O)c1sc(CC(C)C)cc1-c1ccc(Cn2ccnc2)cc1 | inactive | inactive | inactive | inactive | inactive | inactive |  |  |  |  |
| C=CC(=O)N1CCCN(c2cc(NCCC(=O)O)nc(-c3ccccn3)n2)CC1 | inactive | inactive | inactive | inactive | inactive | inactive |  |  |  |  |
| COc1ccc([C@H]2Cc3cccc(O)c3C(=O)O2)cc1OC | inactive | inactive | inactive | inactive | inactive | inactive |  |  |  |  |
| COc1ccc(S(=O)(=O)N2CCC[C@H]2C(=O)Nc2cc(C)cc(C)c2)cc1 | inactive | inactive | inactive | inactive | inactive | inactive |  |  |  |  |
| C=CC(=O)N1CC(N2CCN(C(=O)CNc3cc(C4CC4)c(Cl)cc3O)CC2)C1 | inactive | inactive | inactive | 2.67 µM (active) | inactive | inactive |  |  |  |  |
| COc1cc(NC(=O)c2cccc(-n3cc(NC(=O)Nc4cccc(C)c4)cn3)c2)cc(OC)c1OC | inactive | inactive | inactive | inactive | inactive | inactive |  |  |  |  |
| C=C1C(=O)OC2/C=C(\C)CC/C=C(\C)CC(OC(C)=O)C12 (centres undefined) | inactive | inactive | inactive | inactive | inactive | inactive |  |  |  |  |
| COC(=O)C(Cc1ccc(OCCn2c(=O)sc3cc(C(=O)c4ccccc4)ccc32)cc1)C(=O)OC | inactive | inactive | inactive | inactive | inactive | inactive |  |  |  |  |
| C=C1C(=O)O[C@@H]2C[C@H](C)[C@@H]3CC(=O)C(C)=C3C[C@H]12 | inactive | inactive | inactive | inactive | inactive | inactive |  |  |  |  |
| O=C1Nc2nc(-c3c(O)cccc3OCC3CC3)cc([C@@H]3CCCNC3)c2CO1 | inactive | inactive | inactive | inactive | inactive | inactive |  |  |  |  |
| CC(C)NCCCn1c(Sc2cc3c(cc2I)OCO3)nc2c(N)ncnc21 | inactive | inactive | inactive | inactive | inactive | inactive |  |  |  |  |
| O=C(NCCCc1ccccc1)c1cccc(-c2cc(O)c3ncccc3c2)c1 | inactive | inactive | inactive | inactive | inactive | inactive |  |  |  |  |
| CC(C)(C)c1ccc2c(c1)CC[C@H]2NC(=O)Nc1cccc2[nH]ncc12 | inactive | inactive | inactive | inactive | inactive | inactive |  |  |  |  |
| c1cc(NCCc2c[nH]c3ccccc23)cc(Nc2ccncc2)c1 | inactive | inactive | inactive | 2.67 µM (active) | inactive | inactive |  |  |  |  |
| C=C1C(=O)OC2/C=C(\CO)CC/C=C(\C=O)C(OC)C(OC(=O)C(C)CC)C12 (centres undefined) | inactive | inactive | inactive | 4.12 µM (active) | inactive | inactive |  |  |  |  |
| O=C(COc1ccc2ccccc2c1Br)Nc1cccnc1 | inactive | inactive | 6.01 µM (active) | inactive | inactive | inactive |  |  |  |  |
| COc1ccc(Oc2c(Cl)cnn(-c3cc(C)cc(C)c3)c2=O)cc1 | inactive | inactive | inactive | inactive | inactive | inactive |  |  |  |  |
| COc1ccc(NC(=O)C2C[C@H](C)CC[C@H]2C(C)C)cc1 (some centres undefined) | inactive | inactive | inactive | inactive | inactive | inactive |  |  |  |  |

| SMILES | Potency [1] | Potency [2] | Potency [3] | Potency [4] | Potency [5] | Potency [6] | activity change, negative = inhibition [3] | activity change, negative = thiol reactive [4] | activity, negative = inhibition [5] | redox activity (% of DA3003) [6] |
| --- | --- | --- | --- | --- | --- | --- | --- | --- | --- | --- |
| COc1ccccc1OCCN1CC(COc2cccc3[nH]c4ccccc4c23)OCC1=O (centres undefined) | inactive | inactive | inactive | inactive | inactive | inactive |  |  |  |  |
| CCCC(=O)C1(c2ccccc2)CCN(C(=O)[C@@H](Cc2ccc(OC)cc2)NC(=O)[C@@H](N)Cc2cncn2C)CC1 | inactive | inactive | inactive | inactive | inactive | inactive |  |  |  |  |
| CCC(C)CNCC(=O)N1CCc2sccc2C1COc1cccc(C)c1 (centres undefined) | inactive | inactive | inactive | inactive | inactive | inactive |  |  |  |  |
| COc1ccc(S(=O)(=O)n2cnc3cc(C)c(C)cc32)cc1 | inactive | inactive | inactive | inactive | inactive | inactive |  |  |  |  |
| O=C(NCC1(c2nc(-c3ccccc3)cs2)CCOCC1)c1cccc(-c2noc(C(F)(F)F)n2)c1 | inactive | inactive | inactive | inactive | inactive | inactive |  |  |  |  |
| C[C@H](Oc1cc(-c2cnn(C3CCNCC3)c2)cnc1N)c1c(Cl)ccc(F)c1Cl | inactive | inactive | inactive | inactive | inactive | inactive |  |  |  |  |
| Cc1nc(C#Cc2ccnc(Cl)c2)c(C)n1-c1ccc(F)cc1 | inactive | inactive | inactive | inactive | inactive | inactive |  |  |  |  |
| C=C(CCC1C(C)(O)CCC2C(C)(C)C(O)CCC12C)C(O)CO (centres undefined) | inactive | inactive | inactive | 13.1 µM (active) | inactive | inactive |  |  |  |  |
| Nc1nc2c(c(N3CC[C@@H](N)C3)n1)CCCc1ccccc1-2 | inactive | inactive | inactive | inactive | inactive | inactive |  |  |  |  |
| CCCn1ncc(CN2CCCC(C(=O)c3cccc(OC(C)C)c3)C2)c1C (centres undefined) | inactive | inactive | inactive | inactive | inactive | inactive |  |  |  |  |
| C=CCc1ccc(OC(C)Cc2ccc(OC)c(OC)c2)c(OC)c1 (centres undefined) | inactive | inactive | inactive | inactive | inactive | inactive |  |  |  |  |
| C[C@H]1[C@H](/C=C/c2ccc(-c3ccccc3C#N)cn2)[C@@H]2[C@@H](C)OC(=O)[C@@H]2C[C@@H]1C | inactive | inactive | inactive | inactive | inactive | inactive |  |  |  |  |
| CC(C)(C)c1ccc(C(=O)Nc2cc(Cl)c(Br)cc2C(=O)O)cc1 | inactive | inactive | 6.75 µM (active) | inactive | inactive | inactive |  |  |  |  |
| C[C@H]1CC[C@@]2(OC1)O[C@H]1CC3[C@@H]4CC[C@@H]5C[C@@H](O[C@@H]6O[C@H](CO)[C@@H](O[C@@H]7O[C@@H](C)[C@H](O)[C@@H](O)[C@H]7O)[C@H](O)[C@H]6O[C@@H]6O[C@H](CO)[C@@H](O)[C@H](O)[C@H]6O)CC[C@]5(C)C4CC[C@]3(C)[C@H]1[C@@H]2C (some centres undefined) | inactive | inactive |  |  |  |  | 0.648% [at 11.6 µM] | 131% [at 11.5 µM] | 2.19% [at 11.6 µM] | -5.48% [at 11.5 µM] |
| C=C[C@]1(C)C[C@H](O)[C@H]2C(=C)C(=O)O[C@@H]2[C@H]1C(=C)CO | inactive | inactive | inactive | inactive | inactive | inactive |  |  |  |  |
| COC1C(O)C(OC2CCC3(C)C(CCC45CCC6C7(COC(=O)C7)OC4(O)C6(C)CCC35)C2)OC(C)C1OC1OC(CO)C(OC2OC(CO)C(O)C(O)C2O)C(O)C1O (centres undefined) | inactive | inactive |  |  |  |  | 0.42% [at 11.6 µM] | 19.5% [at 11.5 µM] | 4.19% [at 11.6 µM] | 3.19% [at 11.5 µM] |
| CC(C)(C[C@@](O)(Cc1cc2ccncc2[nH]1)C(F)(F)F)c1cc(F)ccc1O | inactive | inactive | inactive | inactive | inactive | inactive |  |  |  |  |
| COc1cc2c(Nc3cc(F)c(Cl)c(Cl)c3)ncnc2cc1OCC1CCCN(C)CCC1 | inactive | inactive | inactive | inactive | inactive | inactive |  |  |  |  |
| Cc1ccnn1-c1ccc(C(=O)N2CCN(S(=O)(=O)c3ccc(Cl)c(C(F)(F)F)c3)CC2)cc1 | inactive | inactive | inactive | inactive | inactive | inactive |  |  |  |  |
| O=C(CN1C2=NCCN2c2ccccc21)c1ccc(-c2ccccc2)cc1 | inactive | inactive | inactive | inactive | inactive | inactive |  |  |  |  |
| Nc1nc2c(nc(Br)n2[C@@H]2O[C@@H]3COP(=O)(O)O[C@H]3[C@H]2O)c(=O)[nH]1 | inactive | inactive | inactive | inactive | inactive | inactive |  |  |  |  |
| O=C(NCCCN1CCOCC1)c1cnn2c(-c3ccccc3)cc(-c3ccccc3)nc12 | inactive | inactive | inactive | inactive | inactive | inactive |  |  |  |  |
| O=c1[nH]c([C@@H]2CCCN2)nc2c1oc1ccc(Cl)cc12 | inactive | inactive | inactive | inactive | inactive | inactive |  |  |  |  |
| COc1c2c(nc3occc13)C(CC=C(C)C)(OC)C(O)CC2 (centres undefined) | inactive | inactive | inactive | inactive | inactive | inactive |  |  |  |  |
